High-throughput results deposited in PubChem by National Center for Advancing Translational Sciences (NCATS).
HCV inh = qHTS Assay for Inhibitors of Hepatitis C Virus (HCV); Huh7.5.1 HCVcc-Cre infection, luciferase reporter, 44 h; Potency, µM (highest dose often 41.8 µM), for inactives: top-dose activity change, negative = inhibition, usual class: inhibitors; 340,000 tested, 3.4% active; AID 651820, 2012; further: potency means the concentration at half of the fitted maximal effect
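Antiviral activity was scored by luciferase reporter output from cells infected with HCVcc-Cre (~0.5 moi) in presence of compound, 44 h infection period, cells seeded 1,000/well 4 h prior.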
FMDV antiviral = High Throughput Screening for Foot and Mouth Disease Virus Antivirals | 410,000 tested, 1.2% active | FMDV antiviral cell-based qHTS | Potency, µM (series often up to 57.9 µM), for inactives: at the top dose activity change, negative = inhibition, hits mostly inhibitors; calls by dose curve; tested in HEK293T cells; further: read-out not given here; potency means the concentration at half of the fitted maximal effect; nearly all actives have a fitted effect of over 45% in size
Vaccinia Venus = qHTS for Stage-Specific Inhibitors of Vaccinia Orthopoxvirus: Venus Reporter Primary qHTS; Vaccinia virus Venus reporter expression, fluorescence; Potency, µM (top dose mostly 36.5 µM), for the others: at the top dose activity change, negative = inhibition, usual class: inhibitors; 330,000 tested, 0.46% active; AID 720580, 2013; calls by dose curve; tested in A549 cells; further: potency means the concentration at half of the fitted maximal effect; nearly all actives have a fitted effect of over 30% in size
HCMV inh = qHTS Assay for inhibitors of the human cytomegalovirus (HCMV); HFF cells, HCMV-luciferase reporter, 72 h; active compounds read low; 410,000 tested, 4.5% active; activity change, negative = inhibition, % at 57.5 µM; in the data active means activity change below about -60%; inconclusive means no clear call, values can overlap the other calls; inactive means above about -39%
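Human foreskin fibroblasts infected with luciferase-reporter HCMV at MOI 1 PFU/cell, compounds at two doses. Luciferase measured 72 h post infection; normalized to buffer-only basal and Salinomycin (10uM) controls.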
Vaccinia mCherry = qHTS for Stage-Specific Inhibitors of Vaccinia Orthopoxvirus: mCherry Reporter Primary qHTS. Vaccinia virus mCherry reporter infection, fluorescence. Potency, µM (top dose mostly 36.5 µM), for inactives: at the highest dose activity change, negative = inhibition, most hits filed as inhibitors. 310,000 tested, 0.63% active; calls by dose curve; tested in A549 cells; further: potency means the concentration at half of the fitted maximal effect; nearly all actives have a fitted effect of over 35% in size
Sm TGR block = qHTS Assay for the Inhibitors of Schistosoma Mansoni Peroxiredoxins | purified TGR, DTNB reduction, TNB absorbance 405 nm | Potency, µM (top dose mostly 114 µM), inactives show top-dose activity change, negative = inhibition, most hits filed as inhibitors | 360,000 tested, 3% active; further: potency means the concentration at half of the fitted maximal effect; nearly all actives have a fitted effect of over 60% in size
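Kinetic colorimetric format: TGR-catalysed, NADPH-driven DTNB reduction monitored via TNB absorbance. Enzyme dispensed at 20 nM; compound exposure 15 min at room temperature before reaction start.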
Numbers without * were called inactive; i = inactive; ? = inconclusive; / = not tested or not shown; + = active, no number; [ ] = remark or other dose. Most compounds without a hit are left out; they make up all but 9.3% or so of the library. Unless noted, the call rests on the fitted dose curve; in most records, active means well fitted curve in the direction sought with a large enough effect; inconclusive means small, poorly fitted or top-dose-only effect, or another doubt; inactive means no such curve, though single readings can be large; an effect the other way counts as inactive or inconclusive. On the % scale 0 is the no-effect control and ±100 the full control effect.

SMILES	HCV inh	FMDV antiviral	Vaccinia Venus	HCMV inh	Vaccinia mCherry	Sm TGR block
C=CCOc1ccc(CNCCO)cc1OCC	17%	-22%	-11%	19	i	-3%
CC(C)NC(=O)N(C)C[C@@H]1Oc2ncc(-c3cccc(C#N)c3)cc2C(=O)N([C@H](C)CO)C[C@@H]1C	/	-8%	-5%	24	i	/
CCCCn1nc(C(=O)NCc2ccccc2CN2CCCC2)c2ccccc2c1=O	?	-19%	/	-18	/	-18%
OC(c1ccccc1)(c1ccccc1)C1CCN(CCCOc2ccc(F)cc2)CC1	/	-20%	?	-10	?	/
Oc1ccc(N=Cc2ccc(-c3cccs3)s2)cc1	-26%	3%	/	-21	/	22µM*
C=CCn1c(SCC(=O)c2cccs2)nnc1-c1cccc(OC)c1	0%	/	-9%	20	-18%	?
Cc1cc(/C=N/Nc2ccc([N+](=O)[O-])cn2)c(C)n1-c1ccc(C(=O)O)cc1	8%	10%	-2%	-4	-12%	35µM*
C=C1N(c2ccc(Cl)cc2)C(=O)OC1(C)C	?	15%	/	-3	/	-8%
O=C(c1ccccc1)c1cc(Cl)ccc1N1C(=O)C=CC1=O	-27%	?	?	?	-18%	0.79µM*
COc1ccc(CCNC(=O)NC2CCCCC2)cc1OC	-14%	23%	/	25	/	2%
COc1ccccc1Nc1nc(-c2sc(NC(=O)C(C)(C)C)nc2C)cs1	2.5µM*	-17%	-29%	-88*	?	1%
Cc1nc(CCNC(=O)CC2C(=O)NCCN2CC(C)C)nc2c1CCC2 (stereo unspecified)	15%	-20%	-11%	-10	-13%	-6%
CC(=O)N1c2ccc(S(=O)(=O)NCC3CCC(C(=O)Nc4cc(C)ccn4)CC3)cc2CC1C (stereo unspecified)	?	?	?	-91*	-20%	6%
COc1ccc(CCn2nnnc2C(C(C)C)N2CCC(C(N)=O)CC2)cc1OC (stereo unspecified)	22%	4%	-7%	-27	-6%	-5%
c1ccc(-c2ccc(-c3nc(-c4ccncc4)no3)cc2)cc1	-24%	/	-5%	-72*	-12%	9%[11.4 µM]
CC1CN(S(=O)(=O)c2cccc(C(=O)Nc3ccccc3N3CCCCC3)c2)CC(C)O1 (stereo unspecified)	?	?	-26%	?	?	-11%
CCCCCCN1Cc2ccccc2C1	9%	-8%	1%	-17	/	8%
S=C(Nc1cccc(Cl)c1)N(CCCN1CCCC1)Cc1cccn1Cc1ccc(Cl)cc1	-27%	-24%	?	-79*	?	0%
COc1ccc(C2Nc3ccccc3C(=O)N2Cc2ccccc2)cc1COc1ccccc1F (stereo unspecified)	/	/	-14%	/	19%	/
Cn1c(N2CCN(C(=O)C34CC5CC(CC(C5)C3)C4)CC2)nc2ccccc21	0%	/	/	/	/	1%
CCOc1ccccc1NCc1nnc2n1CCCCC2	/	-8%	5%	3	0%	-3%
Cc1ccc(C(=O)N/N=C\c2ccc(-c3ccc(Cl)cc3)o2)cn1	11µM*	-25%	/	-12	/	10%
CCOc1ccc(S(=O)(=O)NCCC(=O)NC2CCCCC2)cc1	0%	4%	-20%	-18	0%	-7%
CCn1c(=NC(=O)CS(=O)(=O)c2ccc(C)cc2)sc2cccc(OC)c21	?	?	-23%	-62*	-31%	0%
CC(C)c1ccc(C2(O)C(=O)Nc3cc(Br)ccc32)c(O)c1 (stereo unspecified)	-4%	-1%	-30%	26	-22%	2%
SMILES	HCV inh	FMDV antiviral	Vaccinia Venus	HCMV inh	Vaccinia mCherry	Sm TGR block
COc1ccc(Nc2c3ccccc3nc3ccccc23)cc1	?	?	?	-102*	?	-4%
O=C1c2oc3ccccc3c(=O)c2C(c2cccnc2)N1CCCN1CCOCC1 (stereo unspecified)	7%	-4%	-14%	2	-21%[1.46 µM]	45µM*
CNS(=O)(=O)c1ccc(NC(=O)Nc2cccc(F)c2)cc1	-1%	-1%	-6%	-101*	-3%	12%
CCCN1C(=O)C(Cc2nc3ccccc3c(=O)n2CC)c2cc(Br)ccc21 (stereo unspecified)	/	-1%	-4%[7.34 µM]	-73*	-4%[7.34 µM]	7%
Nc1cc2nc[nH]c2cc1N	2%	27%	-11%	41	-13%	-1%
N[C@@]1(C(=O)O)CC[C@@H](C(=O)O)C1	-10%	-12%	-8%	23	i	-13%
COc1ccccc1NC(=O)COc1ccc(CO)cc1Cl	10µM*	7%	-2%	44	/	-10%
C/C(Cn1cnc([N+](=O)[O-])n1)=N\NC(=O)c1ccccc1	5%	9%	-4%	4	-5%	3%
CCN(CC)S(=O)(=O)c1ccc(C)c(NC(=O)/C=C/c2cccs2)c1	10µM*	?	-28%	-33	-19%	-1%
Cc1nc(C)c(C(=O)NCc2ccc(Cl)cc2)o1	?	?	-10%	-38	-17%	0%
CCOc1ccc2nc(NC(=O)C(NS(=O)(=O)c3cccc4nsnc34)C(C)C)sc2c1 (stereo unspecified)	?	-25%	?	126	7.9µM*	1%
CCOc1ccc(OCc2ccc(C(=O)NN=Cc3ccc[nH]3)cc2)cc1	0.56µM*	-13%	?	+	?	/
O=c1[nH]c(=O)n(C2CC(O)C(CO)O2)cc1C(F)(F)F (stereo unspecified)	/	0%	-26%	/	2µM*	/
C=C(c1ccc2nc(NC(=O)OC)[nH]c2c1)c1cccs1	?	12%	?	-88*	?	/
O=c1c(CN2CCN(c3ccccn3)CC2)coc2ccccc12	7%	-7%	/	?	/	?
O=C(Nc1cccc(-c2nc3ccccc3o2)c1)C(F)(F)F	/	32µM*	-19%	-103*	?	3%
CN(c1ccc(OCC(=O)N2CCN(C/C=C/c3ccccc3)CC2)cc1)S(=O)(=O)c1cccs1	11µM*	?	/	-82*	/	?
CN(C(=O)c1ccc(NC(=O)Cc2cccc(NC(=O)C3CCCN(C(=O)CCc4ccccc4)C3)c2)cc1)C1CCCC1 (stereo unspecified)	?	0%	?	-5	-28%	2%
COc1ccccc1C(=O)NCCC(=O)N(C)CC(=O)Nc1ccc(N2CCOCC2)cc1	4%	-7%	-8%	-15	-10%	1%
